8 molecules from PubChem BioAssay (NCI) can be followed below.

Some test systems named below: NCI-H23 lung; NCI-H226 lung; NCI-H322M lung; NCI-H460 lung; HOP-92 NSCLC; NCI-H522 lung; A549/ATCC NSCLC; 786-0 renal; COLO 205 colon; DU-145 prostate; K-562 leukemia; MALME-3M melanoma; MDA-MB-231 breast; RXF 393 renal; SF-268 CNS; SF-295 CNS; SF-539 CNS; UACC-257 melanoma; M14 melanoma; HOP-62 NSCLC.
Common to all, as to assay: NCI-60 one-dose screen, 48 h (100 = growth as untreated, 0 = no growth, -100 = all killed)
What all share (settings): 10 µM unless noted

About 83,000 compounds went through this panel and 20% of them were active in at least one assay; those are over-represented in the sample as a whole.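 The test compound was applied at a single concentration to cells in 96-well plates for 48 hours, and percent growth was recorded.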 Values without a mark were called inactive. The source made the active and inactive calls. The calls were made as follows: active = growth percent below 10; inactive = the rest.

`Clc1ccc2[nH]cc(-c3cncn3CCc3ccc4c(c3)OCO4)c2c1`: the growth is 62.9% in the assay with NCI-H23 lung; 56.8% in the assay on NCI-H226 lung; 75.5% in the assay with NCI-H322M lung; 81.6% with NCI-H460 lung; 9.07% (active) in the assay with HOP-92 NSCLC; 69.2% in the assay with NCI-H522 lung. The growth with A549/ATCC NSCLC is 73.2%; with 786-0 renal, 73.7%; in the assay with COLO 205 colon, 80.5%; in the assay on DU-145 prostate, 86.3%; with K-562 leukemia, 48.8%; in the assay on MALME-3M melanoma it was 75.5%. For the same molecule, the growth with MDA-MB-231 breast is 65.8%; with RXF 393 renal, 54.7%; with SF-268 CNS it was 66.5%; in the assay on SF-295 CNS, 58.4%; in the assay with SF-539 CNS, 83.8%; with UACC-257 melanoma it was 57.5%. Further, the growth with M14 melanoma is 78.8%.

Regarding `COc1ccccc1Cn1cc(C#N)c(N)c1C(=O)c1ccc(Br)cc1`, the growth with NCI-H23 lung is 91.8%; in the assay with NCI-H226 lung it was 89.5%; in the assay on NCI-H322M lung, 94.6%; in the assay with NCI-H460 lung it was 96.4%; in the assay on HOP-92 NSCLC, 100%; in the assay with NCI-H522 lung, 89.5%. Further, the growth in the assay on A549/ATCC NSCLC is 101%; in the assay on 786-0 renal, 102%; in the assay on COLO 205 colon, 113%; in the assay on DU-145 prostate it was 104%; with K-562 leukemia it was 83.2%; in the assay with MALME-3M melanoma, 96%. Also, the growth in the assay on MDA-MB-231 breast is 88.7%; in the assay with RXF 393 renal it was 92.1%; with SF-268 CNS it was 96.2%; in the assay on SF-295 CNS, 93%; in the assay on SF-539 CNS, 99.8%; in the assay on UACC-257 melanoma, 100%. Also, the growth in the assay with M14 melanoma is 98.5%.

Regarding `N/C(=N\C(N)=N\c1nc2ccccc2s1)c1ccc(Cl)cc1`, the growth in the assay on NCI-H23 lung was 75.1%; with NCI-H226 lung, 77.8%; with NCI-H322M lung it was 88.3%; with NCI-H460 lung, 52.5%; in the assay on HOP-92 NSCLC it was 84.6%; with NCI-H522 lung, 80.8%. Also, the growth in the assay with A549/ATCC NSCLC was 20.9%; in the assay with 786-0 renal, 102%; with DU-145 prostate it was 85.4%; with K-562 leukemia it was 86.9%; with MALME-3M melanoma, 90.3%; in the assay with MDA-MB-231 breast it was 79.5%. Further, the growth with RXF 393 renal was 92.6%; in the assay with SF-268 CNS it was 93%; with SF-295 CNS, 44.5%; in the assay on SF-539 CNS it was 95.4%; with UACC-257 melanoma, 105%; in the assay on M14 melanoma, 87.6%.

Consider `O=C1/C(=C/c2cc(F)cc(F)c2)Cc2cc3c(cc21)OCO3`, for which the growth is 62.3% in the assay on NCI-H23 lung; 52.2% in the assay on NCI-H226 lung; 41.5% with NCI-H322M lung; 30.3% in the assay on NCI-H460 lung; 63.4% in the assay on HOP-92 NSCLC; 1.49% (active) in the assay with NCI-H522 lung. Also, the growth in the assay with A549/ATCC NSCLC is 59.8%; in the assay with 786-0 renal, 61%; with COLO 205 colon it was -15.2% (active); with DU-145 prostate, 54.4%; in the assay on K-562 leukemia it was 18.4%; in the assay on MALME-3M melanoma it was 37.9%. The growth in the assay with MDA-MB-231 breast was 40.5%; in the assay on RXF 393 renal, 29%; in the assay on SF-268 CNS, 64.7%; with SF-295 CNS, 35.6%; in the assay on SF-539 CNS it was 33.1%; in the assay on UACC-257 melanoma it was 73.6%. For the same molecule, the growth in the assay with M14 melanoma is 20.2%.

For `CCOC(=O)Nc1ccc2c(ccn2C(=O)c2cccc(F)c2)c1`, the growth is 41.4% in the assay on NCI-H23 lung; 53.5% in the assay with NCI-H226 lung; 61.8% with NCI-H322M lung; 14.8% in the assay with NCI-H460 lung; 76% in the assay on HOP-92 NSCLC; 0.367% (active) in the assay on NCI-H522 lung. Also, the growth in the assay with A549/ATCC NSCLC is 47.6%; in the assay on 786-0 renal, 57.5%; in the assay on COLO 205 colon, -3.54% (active); with DU-145 prostate, 29.5%; in the assay on K-562 leukemia it was 14.2%; in the assay with MALME-3M melanoma, 61.7%. Moreover, the growth is 52.8% with MDA-MB-231 breast; 19.3% with RXF 393 renal; 65.8% with SF-268 CNS; 19.6% in the assay with SF-295 CNS; 0.0722% (active) in the assay on SF-539 CNS; 74.4% with UACC-257 melanoma. In the assay with M14 melanoma, the growth is 25.3%.

For `CCCCCCN1C=C/C(=C\C(=O)n2ccc3ccccc32)c2ccccc21`, the growth in the assay on NCI-H23 lung is 9.61% (active); with NCI-H226 lung it was 52.9%; with NCI-H322M lung, 93.5%; in the assay on NCI-H460 lung, 87.7%; in the assay with HOP-92 NSCLC, 82.6%; in the assay on NCI-H522 lung, 57.7%. Moreover, the growth with A549/ATCC NSCLC is 84.3%; in the assay on 786-0 renal, 86.6%; in the assay on COLO 205 colon, 87.3%; with DU-145 prostate it was 74%; with K-562 leukemia it was 31.8%; in the assay on MALME-3M melanoma it was 70.6%. For the same molecule, the growth in the assay on MDA-MB-231 breast was 73%; with RXF 393 renal it was 74.3%; in the assay with SF-268 CNS it was 80.9%; with SF-295 CNS, 34.4%; in the assay with SF-539 CNS it was 87%; in the assay with UACC-257 melanoma, 71.6%. In the assay on M14 melanoma, the growth was 78.5%.

In the case of `Brc1cc(-c2cc(-c3ccc4c(c3)OCCO4)[nH]n2)cs1`, the growth in the assay with NCI-H23 lung was 52.2%; in the assay on NCI-H226 lung it was 74%; in the assay with NCI-H322M lung, 70.8%; in the assay on NCI-H460 lung, 24.1%; in the assay on HOP-92 NSCLC, 65.2%; in the assay with NCI-H522 lung, 29.6%. The growth in the assay with A549/ATCC NSCLC was 42.8%; in the assay on 786-0 renal, 79.2%; with COLO 205 colon it was 57.8%; in the assay on DU-145 prostate it was 54.2%; in the assay on K-562 leukemia, 15%; with MALME-3M melanoma, 35.5%. Moreover, the growth with MDA-MB-231 breast was 51.6%; in the assay on RXF 393 renal it was 47.5%; in the assay with SF-268 CNS it was 62.6%; with SF-295 CNS, 41.7%; in the assay on SF-539 CNS, 41%; with UACC-257 melanoma it was 76.4%. In addition, in the assay on M14 melanoma, the growth is 35%.

In the case of `CC(C)NC(=O)c1cc(-c2ccc(NC(=O)Nc3ccc(F)cc3)cc2)nc2cccnc12`, the growth with NCI-H23 lung was 99.4%; in the assay with NCI-H226 lung it was 99.1%; in the assay with NCI-H322M lung it was 104%; with HOP-62 NSCLC it was 101%; in the assay with NCI-H460 lung, 104%; with HOP-92 NSCLC, 96.7%. The growth in the assay on A549/ATCC NSCLC is 104%; with 786-0 renal, 97.1%; with DU-145 prostate it was 114%; with K-562 leukemia, 110%; in the assay on MALME-3M melanoma it was 118%; with MDA-MB-231 breast, 97.8%. Moreover, the growth with RXF 393 renal is 123%; in the assay with SF-268 CNS, 109%; with SF-295 CNS, 97.7%; in the assay with SF-539 CNS, 102%; with UACC-257 melanoma, 102%; in the assay with M14 melanoma, 102%.
